Records with an inconclusive call do not appear. Activity calls are given as the source filed them. Calls follow the shape of the dose curve; as a rule, active = well fitted inhibition curve with a large enough effect; inconclusive = small, poorly fitted or top-dose-only effect; inactive = no such curve, though single readings can be large or run the other way.
Molecular target: Retinal dehydrogenase 2 (Homo sapiens) (UniProt O94788)
Assay: qHTS for Inhibitors of the Aldehyde Dehydrogenase Family (ALDH1A2) Confirmation screens (AID 2061314); also: nearly all actives have a fitted effect of over 65% in size
Conditions: ALDH1A2 enzyme inhibition qHTS confirmation; series mostly up to 45.9 µM; activity, negative = inhibition: at the top concentration
% is scaled to controls: 0 for no effect and ±100 for the full control effect; potency is read from the fitted curve at half-maximal effect.

Compound	Potency	activity, negative = inhibition	outcome
COc1ccccc1-c1[nH]nc2ncc(C(=O)NCCc3ccccn3)nc12	39.8 µM (active)	–	–
CCN(CC)S(=O)(=O)c1ccc2c(c1)N(CC(=O)N1CCN(c3cccc(C(F)(F)F)c3)CC1)C(=O)CO2	–	-100% (inactive)	–
CCN(CC)CCNC(=O)CN1C(=O)COc2ccc(S(=O)(=O)N3CCOCC3)cc21	–	–	inactive
O=c1c2nc(OCc3ccc(F)cc3)ccc2ncn1C1CC1	–	-21.7% (inactive)	–
COc1ccc(C(CNC(=O)c2cccc([N+](=O)[O-])c2)N2CCOCC2)cc1 (centres undefined)	–	-16.6% (inactive)	–
CCOc1ccc(C(=O)Nc2ccc(S(=O)(=O)N3CCCCC3c3cccnc3)cc2)cc1 (centres undefined)	–	-32.1% (inactive)	–
Cc1cccn2c(=O)c3cc(C#N)c(=O)n(-c4nnc(SCc5ccc(Cl)cc5)s4)c3nc12	–	-6.41% (inactive)	–
COc1cc(-c2noc(-c3ccc(NC4CCCCC4)c([N+](=O)[O-])c3)n2)cc(OC)c1OC	–	-26.3% (inactive)	–
CCOc1ccc(C(=O)N(Cc2ccc(C(C)C)cc2)Cc2ccco2)cc1	–	–	inactive
COc1cccc(-c2cccc(C(=O)N3CCN([S+](=O)([O-])c4ccccc4)CC3)c2)c1	–	-25.2% (inactive)	–
CNC(=O)c1cc(C2CC2)nc2onc(C3CCCN3C(=O)c3cccc(Cl)c3)c12 (centres undefined)	–	-23.6% (inactive)	–
CN(Cc1ccccc1C(F)(F)F)C(=O)c1ccc(Cl)nc1	–	–	inactive
COCCn1c(SCc2ccccc2F)nc2c([nH]c3ccccc32)c1=O	–	-23.4% (inactive)	–
COc1ccc(NC(=O)c2ccco2)cc1NC(=O)c1ccccc1[N+](=O)[O-]	–	-13.4% (inactive)	–
COC(=O)c1cc(C)nc2c1c(=O)nc(SCc1cccc(C)c1)n2C1CC1	–	-20.4% (inactive)	–
Cc1cc(C)n2nc(CNS(=O)(=O)c3ccc(Cl)cc3)nc2n1	–	-0.953% (inactive)	–
COc1ccc(S(=O)(=O)NCc2nc3nc(C)cc(C)n3n2)cc1OC	–	-6.11% (inactive)	–
CCc1cnc2c(c1SCc1ccccc1C)c(=O)n(C)c(=O)n2C	–	-2.82% (inactive)	–
Cc1ccc(-c2nnc3ccccc3c2C(=O)Nc2cccc(C(F)(F)F)c2)cc1	–	-4.09% (inactive)	–
CC[C@H]1CN(C(=O)Nc2cccc(C(F)(F)F)c2)CC[C@H]1CC(=O)N(C)CCC#N	–	-9.54% (inactive)	–

Compound	Potency	activity, negative = inhibition	outcome
COCCNC(=O)CCSc1nc(-c2ccc(OC)cc2)cc(C(F)(F)F)n1	–	-22.7% (inactive)	–
CC(Cn1cncn1)NC(=O)c1cccc(S(=O)(=O)N2CCOCC2)c1 (centres undefined)	–	–	inactive
O=C(NCCOc1ccccc1)[C@@H]1C[C@@H](c2ccc(F)cc2)N([S+](=O)([O-])c2ccccc2)C1	–	-9.76% (inactive)	–
Cn1c(=O)n([C@H]2CCCN(C(=O)c3cccnc3)C2)c2ncccc21	–	-8.73% (inactive)	–
COc1ccc(-c2nc(C(=O)Nc3ccc(C(C)=O)cc3)nn2-c2cccc(Cl)c2)cc1	–	-13.7% (inactive)	–
Cc1nc2c(c(C)c1CCC(=O)Nc1ccc(F)cc1)c(=O)n(C)c(=O)n2C	–	–	inactive
COc1ccc(S(=O)(=O)c2c(C(=O)c3ccc(C)c(C)c3)cnc3ccc(C)cc23)cc1	–	-9.88% (inactive)	–
COc1ccc(S(=O)(=O)N2CCC(N(C(=O)C3CC3)C3CCOCC3)CC2)cc1	–	-2.07% (inactive)	–
CC(=O)Nc1ccc(S(=O)(=O)N[C@@H]2C=C[C@@H](c3c(C)nn(-c4ccc(C(C)(C)C)cc4)c3C)C2)cc1	–	2.6% (inactive)	–
O=C(O)C1(Oc2ccc(Cl)cc2)CCN(c2cnccn2)CC1	–	2.05% (inactive)	–
COc1cncc(Nc2cnc3ccc(-c4ccc(F)cc4)nn23)c1	–	-15.6% (inactive)	–
CCOc1ccc(C(=O)Nc2ccc(NC(=O)c3ccccc3)cc2)cc1Br	–	-29.5% (inactive)	–
CCOC(=O)c1ccccc1NC(=O)c1cnc(N2CCOCC2)c2ccccc12	–	4.38% (inactive)	–
COc1cccc(-n2c(SCc3ccccc3C)nc3c([nH]c4ccccc43)c2=O)c1	–	-24.5% (inactive)	–
O=c1c2cn[nH]c2nc(SCc2cccc(Br)c2)n1-c1ccc(Cl)cc1	–	-14.6% (inactive)	–
CN(CC(=O)Nc1ccc(OC(F)(F)F)cc1)S(=O)(=O)c1ccc2c(c1)CCC(=O)N2	–	-4.54% (inactive)	–
COc1ccc(-c2nnc(SCC(=O)Nc3cccc(C(F)(F)F)c3)nc2-c2ccc(OC)cc2)cc1	–	–	inactive
COc1ccc(-c2ccc(C(=O)Nc3cccc(C(F)(F)F)c3)cc2)nn1	–	-12.4% (inactive)	–
COc1cc2nc(NC(=O)c3ccc(S(=O)(=O)N4CCOCC4)cc3)sc2cc1OC	–	-23.7% (inactive)	–
